Compound activity from PubChem BioAssay.
Rows were chosen to be rich in hits. Some 6.5% of all compounds tested hit in one or more screens of this group.
NADH coupling: inhibitors of PK/LDH coupling enzymes, profiling panel, artefact control, biochemical, MLSMR library; AID 774, 2007; IC50, µM (top dose mostly 10 µM), inactives show top-dose inhibition; coupled PK/LDH NADH assays, four targets; 0.02% of 65,000 active;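 active = single-dose screening hits from any of four coupled enzyme assays that gave an IC50 when retested across doses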;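 also: the DPM-DC format reads NADH fluorescence rather than 340 nm absorbance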
PMK inhibit: S. pneumoniae PMK inhibitors, primary screen, biochemical, mevalonate pathway, pilot trial included; inhibition, % at 10 µM; 0.49% of 65,000 active; purified PMK, PK/LDH-coupled NADH absorbance 340 nm; phosphomevalonate kinase (Streptococcus pneumoniae D39);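 active = top-ranked compounds by inhibition in the single 10 µM screen, taking a fixed number of the strongest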;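 also: 0% = full reaction with DMSO carrier and 100% = background rate without enzyme reaction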
Abs 340nm: compound light absorbance at 340 nm, profiling panel, artefact control, biochemical, MLSMR library, data from PS, PMK, MK assays; compound absorbance at 340 nm, fold over control; fold change at 10 µM; 65,000 tested, under 10 active; AID 708, 2007;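 active = at 10 µM dose, initial 340 nm absorbance at least 2 fold that of control wells; inactive = change under 2 fold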;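 also: initial absorbance extrapolated from kinetic A340 decline of NADH oxidation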
Spn MK inh: S. pneumoniae MK inhibitors, primary screen, biochemical, PK/LDH-coupled NADH absorbance | 0.48% of 65,000 active | mevalonate kinase [Streptococcus pneumoniae D39] | inhibition, % at 10 µM | AID 555, 2006 | purified MK, PK/LDH-coupled NADH absorbance 340 nm;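 active = ranked among the strongest by inhibition in the single 10 µM screen, a fixed top-ranked set picked for dose follow-up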
Autofluor 339: intrinsic fluorescence of library compounds, ex339/em460 – biochemical, MLSMR library, data from DPM-DC assay, artefact control, profiling panel; compound autofluorescence, ex339/em460 nm, NADH buffer; hits give high values; 1 = no-compound wells, NADH background; fluorescence fold increase at 10 µM; 5.5% of 65,000 active; AID 709, 2007;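 active = at 10 µM, mean starting fluorescence two-fold or more over control wells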;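 also: signal is the first read of a kinetic run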
DPM-DC inhibit: S. pneumoniae DPM-DC inhibitors, primary screen, biochemical, PK/LDH-coupled NADH fluorescence | diphosphomevalonate decarboxylase (Streptococcus pneumoniae D39) | purified DPM-DC | calls only at 10 µM | 0.49% of 65,000 active | AID 556, 2006;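 active = the 320 compounds with the highest percent inhibition in the single-dose primary screen, excluding strongly autofluorescent ones, cut at about 32% in these data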;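 also: kinetic rate of NADH fluorescence loss reporting ADP formed by the decarboxylase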
* hit, by the source's call.

CCN(CC)CCCN(Cc1cc2cc3c(cc2[nH]c1=O)OCO3)C(=O)Nc1ccccc1OC was read as NADH coupling 15.0%, PMK inhibit 5.0, Abs 340nm 1.18, Spn MK inh 7.0, Autofluor 339 2.76* and DPM-DC inhibit active.
COc1ccccc1NC(=O)c1ccccc1NS(=O)(=O)N1CCCC1 was read as NADH coupling 7.0%, PMK inhibit 5.0, Abs 340nm 1.07, Spn MK inh 3.0, Autofluor 339 1.41 and DPM-DC inhibit inactive.
`CCOC(=O)c1ccc(CSc2nnc(N)s2)cc1` gave NADH coupling 1.0%, PMK inhibit 0.0, Abs 340nm 1.02, Spn MK inh 2.0, Autofluor 339 1.09 and DPM-DC inhibit inactive.
For CCOC(=O)CNc1c(-c2ccc(F)cc2)nc2cnccn12 the results were NADH coupling 13.0%, PMK inhibit 18.0, Abs 340nm 1.11, Spn MK inh 8.0 and Autofluor 339 2.27*.
For COc1cccc(-c2cn3nc(C)c(C)nc3n2)c1 the results were NADH coupling 12.0%, PMK inhibit 13.0, Abs 340nm 1.05, Spn MK inh 10.0, Autofluor 339 3.08* and DPM-DC inhibit inactive.
Screening CCOc1ccccc1NC(=O)C1=C(C)NC(=O)NC1c1cccc(OC)c1OC (centres undefined) returned NADH coupling 2.0%, PMK inhibit 5.0, Abs 340nm 0.98, Spn MK inh 0.0, Autofluor 339 1.09 and DPM-DC inhibit inactive.
For COc1ccc(-c2cc(C(=O)Nc3ccccc3SC)no2)cc1OC the results were NADH coupling 5.0%, PMK inhibit 10.0, Abs 340nm 1.06, Spn MK inh 3.0, Autofluor 339 2.19* and DPM-DC inhibit inactive.
O=C1CCN2C=Nc3cccc4ccc1c2c34 was read as NADH coupling 3.0%, PMK inhibit 5.0, Abs 340nm 1.07, Spn MK inh 0.0 and Autofluor 339 3.2*.
Screening COC(=O)CSc1nc(-c2cccs2)ccc1C#N returned NADH coupling 6.0%, PMK inhibit 3.0, Abs 340nm 1.12, Spn MK inh 9.0 and Autofluor 339 2.27*.
Screening CCCCC(CCC(=O)Nc1ccccc1C(=O)OCC)C(=O)O (centres undefined) returned NADH coupling 7.0%, PMK inhibit 17.0, Abs 340nm 0.99, Spn MK inh 3.0, Autofluor 339 1.12 and DPM-DC inhibit inactive.
For Cc1cc(NC(=O)CC(CN(C)S(=O)(=O)c2ccccc2)c2ccccc2)no1 (centres undefined) the results were NADH coupling 1.0%, PMK inhibit 3.0, Abs 340nm 1.03, Spn MK inh 0.0, Autofluor 339 1.02 and DPM-DC inhibit inactive.
For CC1=C(C(=O)N2CCCCC2)C(c2cccs2)C2=C(CCCC2=O)N1 (centres undefined) the results were NADH coupling 3.0%, PMK inhibit 9.0, Abs 340nm 1.08, Spn MK inh 0.0 and Autofluor 339 2.06*.
For CCOC(=O)c1c(NC(=O)c2ccc(Br)o2)sc(C)c1CC the results were NADH coupling 2.0%, PMK inhibit 0.0, Abs 340nm 1.12, Spn MK inh 3.0 and Autofluor 339 2.11*.
`CC(c1ccco1)N(C(=O)c1ccc(Cl)s1)c1ccccn1` (centres undefined) gave NADH coupling 7.0%, PMK inhibit 20.0, Abs 340nm 0.99, Spn MK inh 0.0, Autofluor 339 1.05 and DPM-DC inhibit inactive.
`Cc1cnn(C(=O)c2oc3ccccc3c2C)c1` gave NADH coupling 5.0%, PMK inhibit 10.0, Abs 340nm 1.09, Spn MK inh 3.0, Autofluor 339 1.09 and DPM-DC inhibit inactive.
For CCOC(=O)N1CCN(C(=O)c2ccc3c(c2)N(CC)CCS3)CC1 the results were NADH coupling 11.0%, PMK inhibit 10.0, Abs 340nm 1.03, Spn MK inh 11.0 and Autofluor 339 2.04*.
